MCF10A rerep: inducers of DNA re-replication in MCF 10A breast cells. actives 2.9% (n = 350,000). AID 624296. Potency, µM (top dose mostly 46.1 µM), without a hit: at the top dose activity, positive = re-replication, usual class: activators. MCF 10A DNA re-replication, Hoechst nuclear intensity, 48 h; note: potency is the fitted concentration of half-maximal effect; % of control where 0% means no effect; nearly all actives have a fitted effect of over 50% in size
Giardia kill: Giardia lamblia killing; Giardia lamblia trophozoite viability; activity change, % at 7.66 µM, hits read low; actives 0.15% (n = 340,000); in the data active = activity change below about -80%; inconclusive = between about -30% and that limit;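 note: parasites exposed to compound for two days anaerobically before the ATP read; % is set by controls: 0 for no effect and ±100 for the full control effect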
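Compounds were tested on trophozoites seeded at 100 cells/well and held 48 hrs at 37 deg C anaerobically. An ATP-based luminescent kit measured the remaining live cells.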
SW480 rerep: induces DNA re-replication in SW480 colon adenocarcinoma cells. SW480 DNA re-replication, Hoechst DNA content imaging, 48 h. actives 1.8% (n = 340,000). Potency, µM (doses to about 46.1 µM), for the others: top-dose re-replication activation, actives largely listed as activators; note: potency is the fitted concentration of half-maximal effect; % of control where 0% means no effect; nearly all actives have a fitted effect of over 55% in size
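SW480 cells exposed to compounds for 48 hr at 37 C, 5% CO2, then Hoechst-stained 40 min. Nuclear DNA content imaged by fluorescence scanning (405 nm excitation, 500-530 nm emission); re-replication scored as increased high-intensity nuclei.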
uPA surface inh: blocks generation of uPA at the cell surface; AID 540303; cell surface uPA generation assay, qHTS; Potency, µM (titrated, usually from 38.3 µM), for the others: at the highest dose activity change, negative = inhibition, hits mostly inhibitors; actives 0.31% (n = 330,000); active = well fitted inhibition curve with a large enough effect; inconclusive = small, poorly fitted or top-dose-only effect; inactive = no such curve, though single readings can be large or run the other way; tested in mouse RAW 264.7 cells; note: potency is the fitted concentration of half-maximal effect; % is set by controls: 0 for no effect and ±100 for the full control effect; nearly all actives have a fitted effect of over 55% in size
Starred values were filed as active, the others as inactive; [ ] = another dose, or the depositor's remark. In the library only some 4.3% were active in any assay of this set; here they are far more common. Unless noted, calls come from the whole dose curve; as a rule, active = well fitted activation curve with a large enough effect; inconclusive = small, poorly fitted or top-dose-only effect; inactive = no such curve, though single readings can be large or run the other way.

CC(C)(C)OC(=O)N1CCN(c2ccc(NC(=O)c3ccco3)cc2)CC1 was read as MCF10A rerep 5%, Giardia kill 4, SW480 rerep -13% and uPA surface inh 1%.
For N#Cc1ccc(C(=O)CSc2nnc(-c3ccc(C(F)(F)F)cn3)s2)cc1 the results were MCF10A rerep 26%, Giardia kill -15, SW480 rerep 3.3µM* and uPA surface inh -5%.
COc1ccc2c(c1)CCCC(Br)C2=O (configuration not stated) was read as MCF10A rerep inconclusive, Giardia kill -1, SW480 rerep 18µM* and uPA surface inh -14%.
Screening CCN(CC)S(=O)(=O)c1ccc(N/N=C/c2ccc(O)cc2)nc1 returned MCF10A rerep -20%, Giardia kill 8, SW480 rerep 0% and uPA surface inh -15%.
Cc1ccnc(N2C(=O)c3cccc4c([N+](=O)[O-])ccc(c34)C2=O)c1 was read as MCF10A rerep 4.6µM*, Giardia kill -20, SW480 rerep 3.7µM* and uPA surface inh inconclusive.
For Cc1ccc(OCCNc2ccc(S(=O)(=O)N3CCCC3)cn2)cc1 the results were MCF10A rerep 58%, Giardia kill -12, SW480 rerep 21µM* and uPA surface inh -6%.
`N=c1c(S(=O)(=O)c2ccc(F)cc2)cc2c(=O)n3ccccc3nc2n1CC1CCCO1` (configuration not stated) gave MCF10A rerep 16µM*, Giardia kill -7, SW480 rerep 18µM* and uPA surface inh -4%.
Screening CSc1nnc(-c2sc3cc(C(F)(F)F)cnc3c2-c2ccccc2)n1C returned MCF10A rerep 4.6µM*, Giardia kill -3, SW480 rerep 14% and uPA surface inh -11%.
`CCN(CC)CCNC(=O)c1cc2c(-c3ccc(Cl)cc3)nn(C)c2s1` gave MCF10A rerep 32%, Giardia kill 16, SW480 rerep inconclusive and uPA surface inh inconclusive.
Screening COc1ccc(-c2cc(C(F)(F)F)c(C#N)c(=O)[nH]2)cc1 returned MCF10A rerep 18µM*, Giardia kill -24, SW480 rerep 18% and uPA surface inh 3%.
COc1ccccc1C1c2ccc3ccccc3c2Oc2ncn(CCCO)c(=N)c21 (configuration not stated) was read as MCF10A rerep inconclusive, Giardia kill -20, SW480 rerep 130% and uPA surface inh 1%.
CCCCc1ncc(/C=C(\Cc2cccs2)C(=O)O)n1Cc1ccc(C(=O)O)cc1 was read as MCF10A rerep -1% and SW480 rerep -1%.
`COc1ccc(-n2ncc(Cl)c(Cl)c2=O)cc1` gave MCF10A rerep 0.82µM*, Giardia kill 8, SW480 rerep 3% and uPA surface inh -11%.
`CCOC(=O)C1=CN(Cc2cccc(F)c2)S(=O)(=O)NC1CCc1ccccc1` (configuration not stated) gave MCF10A rerep 15µM*, Giardia kill -20, SW480 rerep 52% and uPA surface inh -13%.
For COCCNc1cc(C)nc2cc(-c3ccc(C)cc3)nn12 the results were MCF10A rerep inconclusive, Giardia kill -10, SW480 rerep 16µM* and uPA surface inh 3%.
Screening COc1ccccc1-n1c(-c2ccccc2)c[nH]c1=S returned MCF10A rerep 5.2µM*, Giardia kill -30, SW480 rerep -7% and uPA surface inh 21%.
`BrC(/C=C\c1ccccc1)=N/Nc1nc(N2CCOCC2)nc(N2CCOCC2)n1` gave MCF10A rerep 10µM*, Giardia kill -2, SW480 rerep inconclusive and uPA surface inh -1%.
`CC12CN(Cc3ccccc3)CC(C)(CN(Cc3ccccc3)C1)C2=O` gave MCF10A rerep 2%, Giardia kill 12, SW480 rerep 4% and uPA surface inh 6%.
For Cc1cccc(NC(=O)/C=C/c2ccc([N+](=O)[O-])s2)c1 the results were MCF10A rerep 2.3µM*, Giardia kill 1, SW480 rerep 6.5µM* and uPA surface inh -15%.
Cc1ccc(Oc2ccc(NC(=O)c3ccco3)cc2)cc1 was read as MCF10A rerep 10%, Giardia kill -11, SW480 rerep 2% and uPA surface inh 0%.
Screening [O]=[Bi][O][Bi]=[O] returned MCF10A rerep 3% and SW480 rerep -1%.
CCc1nnc(N/N=C/c2c(Cl)cccc2Cl)n1N was read as MCF10A rerep -9%, Giardia kill -10, SW480 rerep -2% and uPA surface inh -8%.
CC(C)(C)NC[C@@H](O)COc1ccccc1C1CCCC1 was read as MCF10A rerep 2%[20.6 µM] and SW480 rerep 0%[20.6 µM].

Compound activity (PubChem)
